{"source": "PubChem BioAssay (NCATS)", "note": "Inconclusive results are not listed. The source made the active and inactive calls. Calls come from the whole dose curve; as a rule, active = well fitted cell-killing curve with a large enough effect; inconclusive = small, poorly fitted or top-dose-only effect, or effect the other way; inactive = no such curve, though single readings can be large or run the other way. Potency is the fitted concentration of half-maximal effect.", "data": [{"assay": "Quantitative High-Throughput drug screen in 47 multiple myeloma cell lines against the NCATS MIPE library collection: MOLP8_DSMZ cell viability assay (AID 1918977); note: nearly all actives have a fitted effect of over 45% in size", "settings": "MOLP8 myeloma viability, CellTiter-Glo ATP luminescence, 48 h; series mostly up to 45.8 µM; viability (% of control): at the top concentration", "from_the_text": "PI: Beverly A. Mock Ph.D.\nLaboratory of Cancer Biology and Genetics,\nCenter for Cancer Research, National Cancer Institute,\nNational Institute of Health, Bethesda, Maryland\nDrug resistance and disease progression are common in multiple myeloma (MM) patients, underscoring the need for new therapeutic combinations. […] We hypothesized that effective combinations would reduce MYC expression and enhance p16 activity. […] These preclinical data identify potentially useful drug combinations for evaluation in drug-resistant MM and reveal potential mechanisms of combined drug sensitivity.\nDescribed herein is the primary MIPE qHTS used to cherrypick compounds. Validated compounds were then further tested for potential synergistic activiy.\n[1] Peat TJ, Gaikwad SM, Dubois W, Gyabaah-Kessie N, Zhang S, Gorjifard S, Phyo Z, Andres M, Hughitt VK, Simpson RM, Miller MA, Girvin AT, Taylor A, Williams D, D'Antonio N, Zhang Y, Rajagopalan A, Flietner E, Wilson K, Zhang X, Shinn P, Klumpp-Thomas C, McKnight C, Itkin Z, Chen L, Kazandijian D, Zhang J, Michalowski AM, Simmons JK, Keats J, Thomas CJ, Mock BA. Drug combinations identified by high-throughput screening promote cell cycle transition and upregulate Smad pathways in myeloma. Cancer Lett. 2023 Aug 1;568:216284. doi: 10.1016/j.canlet.2023.216284. Epub 2023 Jun 24. PMID: 37356470; PMCID: PMC10408729.\nSEQUENCE No. (e.g., 1, 2, 3, etc.); […] (e.g., Cells, Incubation, Reagent, etc.); VALUE and DESCRIPTION.\n1; Cells; 5 uL; white, solid bottom 1536-well Greiner assay plate.\n2; Compounds; 23 nL; Kalypsis pin tool (Wako USA) equipped with a 1536-well pin head to transfer to the assay plates.\n3; Incubation; 48 hours; 37C incubation.\n4; Reagent;5uL; CellTiter Glo (Promega).\n5; Detector; 425V; Luminescence; Viewlux PerkinElmer.\nNOTES (numbers refer to Sequence numbers above)\n1. The cell-based screening methods employed in this study were like those previously published. Briefly, the corresponding myeloma cell lines were screened in 1,536-well plates with 500 cells, 5-uL per well for inhibition of cell viability (assessed by measuring ATP levels with CellTiterGlo).\n2. NCATS MIPE 4.0 library of approved and investigational drugs were added using the Kalypsis pin tool. Wells treated with DMSO only for 100% viability and media only for 0% viability were used as controls.\n3. The assay plates were covered and incubated for 48 hours in a 37C, 5% CO2 incubator with controlled humidity.\n4. After 48 hours, CellTilter-GloTM luminescent substrate mix (Promega) reagent was added to the assay plate and plates we incubated for 5 min at room temperature.\n5. Signal was measured as median relative luminescence units on a ViewLux (PerkinElmer) multiplate reader.\n[1] Heske CM, Davis MI, Baumgart JT, Wilson K, Gormally MV, Chen L, Zhang X, Ceribelli M, Duveau DY, Guha R, Ferrer M, Arnaldez FI, Ji J, Tran HL, Zhang Y, Mendoza A, Helman LJ, Thomas CJ. Matrix Screen Identifies Synergistic Combination of PARP Inhibitors and Nicotinamide Phosphoribosyltransferase (NAMPT) Inhibitors in Ewing Sarcoma. Clin Cancer Res. 2017 Dec 1;23(23):7301-7311. doi: 10.1158/1078-0432.CCR-17-1121. Epub 2017 Sep 12. PMID: 28899971; PMCID: PMC6636827.", "values": [{"smiles": "CC(C)=CCCC(C)=CCCC(C)=CCCC(C)=CCCC(C)=CCCC(C)=CCCC(C)=CCCC(C)=CCCC(C)=CCO", "Potency": "9.35 µM (active)"}, {"smiles": "OC[C@H]1O[C@@H](OCCc2ccc(O)cc2)[C@H](O)[C@@H](O)[C@H]1O", "viability (% of control)": "106% (inactive)"}, {"smiles": "C[C@@H]1C[C@H]2[C@@H]3CCC4=CC(=O)C=C[C@]4(C)[C@@]3(F)[C@@H](O)C[C@]2(C)[C@@]1(O)C(=O)CO", "viability (% of control)": "98% (inactive)"}, {"smiles": "COC(=O)[C@H](c1ccccc1Cl)N1CCc2sccc2C1", "viability (% of control)": "119% (inactive)"}, {"smiles": "CC(C)(CO)[C@@H](O)C(=O)NCCC(=O)O", "viability (% of control)": "115% (inactive)"}, {"smiles": "Cc1ccc(S(=O)(=O)Nc2nc3ccccc3nc2Nc2ccc3nsnc3c2)cc1", "Potency": "6.45 µM (active)"}, {"smiles": "CC(C)n1c(C=C[C@H](O)C[C@H](O)CC(=O)O)c(-c2ccc(F)cc2)c2ccccc21", "Potency": "2.96 µM (active)"}, {"smiles": "CN(C)CCOc1ccc(C(=C(CCCl)c2ccccc2)c2ccccc2)cc1", "Potency": "18.7 µM (active)"}, {"smiles": "COc1ccc(C=CC(=O)Nc2ccccc2C(=O)O)cc1OC", "viability (% of control)": "94.3% (inactive)"}, {"smiles": "CC=C(C(=CC)c1ccc(O)cc1)c1ccc(O)cc1", "viability (% of control)": "88.9% (inactive)"}, {"smiles": "N=C1SC(=Cc2ccc(-c3ccc4c(c3)C(=O)NC4=O)o2)C(=O)N1c1ccc(Br)cc1", "Potency": "3.72 µM (active)"}, {"smiles": "CCOC(=O)N1CCN([N+]([O-])=NOc2cc(ON=[N+]([O-])N3CCN(C(=O)OCC)CC3)c([N+](=O)[O-])cc2[N+](=O)[O-])CC1", "Potency": "2.35 µM (active)"}, {"smiles": "Cc1cnc(CNC(=O)c2c(=O)c3ccc(N4CCCN(C)CC4)nc3n3c2sc2ccccc23)cn1", "Potency": "9.11 µM (active)"}, {"smiles": "CCC=CC[C@H]1C(=O)CC[C@@H]1CC(=O)OC", "viability (% of control)": "107% (inactive)"}, {"smiles": "CS(=O)(=O)c1ccc(C2=C(c3ccccc3)C(=O)OC2)cc1", "viability (% of control)": "124% (inactive)"}, {"smiles": "O=C(Nc1cccc(C(F)(F)F)c1)Nc1cc(S(=O)(=O)NC2CC2)ccc1-c1ccsc1", "Potency": "4.18 µM (active)"}, {"smiles": "Cc1cccc(-c2[nH]c(C(C)(C)C)nc2-c2ccc3c(c2)OCO3)n1", "Potency": "6.62 µM (active)"}, {"smiles": "Cc1nc(NC(=O)N2CCC[C@@H]2C(N)=O)sc1-c1csc(C(C)(C)C)n1", "Potency": "0.166 µM (active)"}, {"smiles": "CCN(CCO)CCCOc1ccc2c(Nc3cc(CC(=O)Nc4cccc(F)c4)[nH]n3)ncnc2c1", "viability (% of control)": "68.8% (inactive)"}, {"smiles": "O=C(O)CCC=CCC[C@@H]1[C@H](N2CCCCC2)[C@@H](O)C[C@@H]1OCc1ccc(-c2ccccc2)cc1", "viability (% of control)": "104% (inactive)"}, {"smiles": "CCc1cccc(CC)c1NC(=O)N1Cc2[nH]nc(NC(=O)c3ccc(N4CCN(C)CC4)cc3)c2C1", "Potency": "16.6 µM (active)"}, {"smiles": "C#C[C@]1(O)CC[C@H]2[C@H]3CCc4cc(OC)ccc4[C@H]3CC[C@@]21C", "viability (% of control)": "78.2% (inactive)"}, {"smiles": "CNC1[C@H](O)C(O[C@@H]2C(O)C(O[C@H]3O[C@H]([C@@H](C)NC)CC[C@H]3N)[C@@H](N)C[C@H]2N)OC[C@]1(C)O", "note": "(stereo not given in full)", "viability (% of control)": "100% (inactive)"}, {"smiles": "O=C1C(CCC(O)c2ccc(F)cc2)C(c2ccc(O)cc2)N1c1ccc(F)cc1", "note": "(stereo not given)", "viability (% of control)": "118% (inactive)"}, {"smiles": "COc1cc2nc(-c3cc(F)ccc3O)nc(N[C@@H]3CNC[C@@H]3C(C)(C)O)c2cc1OC", "Potency": "5.9 µM (active)"}, {"smiles": "Cc1nc2c([nH]1)CCN(C(=O)c1ccc(NC(=O)c3ccccc3-c3ccccc3)cc1)c1ccccc1-2", "viability (% of control)": "105% (inactive)"}, {"smiles": "Cc1ccc(S(=O)(=O)OCC(=O)Nc2ccc(C(=O)O)c(O)c2)cc1", "viability (% of control)": "78.2% (inactive)"}, {"smiles": "CCN(CC)CCCCNc1nc2cc(Cl)c(Cl)cc2nc1-c1ccc(-c2cccs2)s1", "Potency": "8.33 µM (active)"}, {"smiles": "CO[C@H]1/C=C\\O[C@@]2(C)Oc3c(C)c(O)c4c(O)c(c(C=NN5CCN(C6CCCC6)CC5)c(O)c4c3C2=O)NC(=O)C(C)=CC=C[C@H](C)[C@H](O)[C@@H](C)[C@@H](O)[C@@H](C)[C@H](OC(C)=O)[C@H]1C", "Potency": "8.33 µM (active)"}, {"smiles": "Nc1ccn([C@@H]2O[C@H](CO)[C@@H](O)[C@H]2O)c(=O)n1", "viability (% of control)": "58.4% (inactive)"}, {"smiles": "COc1ccnc(CS(=O)c2nc3ccc(OC(F)F)cc3[nH]2)c1OC", "note": "(stereo not given)", "viability (% of control)": "129% (inactive)"}, {"smiles": "Cc1ccc2c(c1)c1c(n2CCc2ccc(C)nc2)CCN(C)C1", "viability (% of control)": "103% (inactive)"}, {"smiles": "CC(C)[C@H](O)C(=O)N[C@@H](C)C(=O)N[C@@H]1C(=O)N(C)CCc2ccccc21", "Potency": "0.0053 µM (active)"}, {"smiles": "Cc1cccc(Nc2nc(N[C@@H]3CCCC[C@H]3N)ncc2C(N)=O)c1", "Potency": "14.8 µM (active)"}, {"smiles": "OC(c1cc(C(F)(F)F)nc2c(C(F)(F)F)cccc12)C1CCCCN1", "note": "(stereo not given)", "Potency": "23.5 µM (active)"}, {"smiles": "COc1ccc(-c2nc3ccc(C4=NNC(=O)CC4C)cc3[nH]2)cc1", "note": "(stereo not given)", "viability (% of control)": "103% (inactive)"}, {"smiles": "Cn1cnc(-c2cc3nccc(Oc4ccc(NC(=S)NC(=O)Cc5ccccc5)cc4F)c3s2)c1", "viability (% of control)": "57.4% (inactive)"}, {"smiles": "CCCCn1c(=O)n(Cc2ccccc2F)c(=O)c2[nH]c(Cc3ccc(NC(C)=O)cc3)nc21", "viability (% of control)": "63.2% (inactive)"}, {"smiles": "O=C(Nc1ncc(SCCN2CCCC2)s1)[C@]1(c2ccc(S(=O)(=O)C3CC3)cc2)C[C@@H]1C1CCCCC1", "Potency": "16.6 µM (active)"}, {"smiles": "CC(=O)OCC(=O)[C@@]1(O)CC[C@H]2[C@@H]3CCC4=CC(=O)C=C[C@]4(C)[C@@H]3[C@@H](O)C[C@@]21C", "Potency": "2.35 µM (active)"}]}]}
